An excerpt weighted towards active compounds, which were near 1.8% of everything screened.
CendR NRP1 mod: NRP-1/CendR interaction modulation; FAM-RPARPAR peptide binding to NRP-1, fluorescence polarization; inhibition, % at 25 µM; 0.85% of 360,000 active; O14786;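 active = inhibition or corrected inhibition above about 18%, plus a signal ratio from 0.5 to 1.5, limit read from the data, passing the limit was not always enough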
GSIS activator: primary screen for activators of insulin secretion dependent on glucose, INS-1E cells, GLuc reporter luminescence; INS-1E GLuc reporter insulin secretion, 2-3 h; activation, % at 16.6 µM; 0.61% of 370,000 active;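 active = lowest replicate activation of at least 40%, so every replicate reaches that level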;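 note: 0% = median of neutral control wells and 100% = median of IBMX positive control wells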
ARNT-TACC3 inh: disruptors of human ARNT/TACC3 interaction | Q9Y6A5 | AlphaScreen His-ARNT PAS-B/GST-TACC3 binding, luminescence; TACC3 fragment carries E629A point mutation | inhibition, % at 9.99 µM | 0.66% of 390,000 active | AID 623870;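 active = mean inhibition of replicates at least 50% and at least half of replicates each reaching 50%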;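 note: 0% = complete ARNT plus TACC3 wells and 100% = ARNT alone without TACC3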
hiPSC survival: increases survival of single human iPS cells | hiPSC single-cell survival, ATPlite luminescence; 100% = ROCK inhibitor wells, 0% = DMSO | survival enhancement, % at 20 µM | 0.044% of 360,000 active | AID 602274; in the data active = survival enhancement above about 18%;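 note: cells exposed to compounds for 16 hours before the ATP read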
ABCB6 inh 2: blocks the human ABCB6 transporter | 0.19% of 360,000 active | Q9NP58 | K562-ABCB6 porphyrin accumulation, flow cytometry, 1 h; hits give low values | AID 602162 | fluorescence ratio to DMSO, % at 10 µM;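 active = fluorescence ratio to DMSO below 75%, the collection mean minus 3 SD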;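 note: signal is porphyrin accumulated inside mitochondria; 100% equals median channel fluorescence of DMSO control wells; lower ratio means ABCB6 inhibition with less porphyrin fluorescence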
Target sequence (Q9NP58 whole entry, looked up): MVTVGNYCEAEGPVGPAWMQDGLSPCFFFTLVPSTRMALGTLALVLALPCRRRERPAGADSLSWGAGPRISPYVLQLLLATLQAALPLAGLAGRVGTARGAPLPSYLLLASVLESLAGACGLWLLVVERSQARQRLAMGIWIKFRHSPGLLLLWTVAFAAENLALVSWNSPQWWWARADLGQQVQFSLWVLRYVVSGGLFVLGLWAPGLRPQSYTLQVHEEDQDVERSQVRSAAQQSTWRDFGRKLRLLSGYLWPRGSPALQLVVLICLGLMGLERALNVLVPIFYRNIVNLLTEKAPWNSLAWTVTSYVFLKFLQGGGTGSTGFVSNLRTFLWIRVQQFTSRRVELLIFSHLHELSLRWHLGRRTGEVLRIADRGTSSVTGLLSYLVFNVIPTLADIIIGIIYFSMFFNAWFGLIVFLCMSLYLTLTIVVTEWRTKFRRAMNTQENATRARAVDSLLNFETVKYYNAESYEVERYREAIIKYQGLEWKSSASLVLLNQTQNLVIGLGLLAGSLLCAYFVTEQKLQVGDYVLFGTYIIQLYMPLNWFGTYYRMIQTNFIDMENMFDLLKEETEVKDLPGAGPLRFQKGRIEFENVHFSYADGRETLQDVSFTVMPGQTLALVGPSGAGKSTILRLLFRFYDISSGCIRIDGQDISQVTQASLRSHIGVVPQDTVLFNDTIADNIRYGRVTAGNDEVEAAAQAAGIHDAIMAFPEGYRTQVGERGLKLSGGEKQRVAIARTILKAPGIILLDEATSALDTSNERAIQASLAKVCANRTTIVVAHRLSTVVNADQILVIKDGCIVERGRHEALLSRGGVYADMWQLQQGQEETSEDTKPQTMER
ARNT Alpha ctr: AlphaScreen artifact in ARNT/TACC3 counter-screen | shares compounds with ARNT-TACC3 inh | His-ARNT PASB-GST AlphaScreen artifact counter-screen, luminescence | AC50, µM (top dose mostly 68 µM), for the others: at the highest dose activity change, negative = signal decrease | AID 651705 | 50% of 1,200 active;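 active = every separate test run was called active for a drop in luminescence, with AC50 within twice the top valid dose, actives reach about 71 µM in these data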
* hit, by the source's call; / = not tested or not shown; + = active, no number; [ ] = remark or other dose.

SMILES	CendR NRP1 mod	GSIS activator	ARNT-TACC3 inh	hiPSC survival	ABCB6 inh 2	ARNT Alpha ctr
Cc1ccc(C)c(CSc2ccc3nnc(-c4ccccn4)n3n2)c1	-4.3	-19.9	54.6*	1.2	91.0	-11.1%
OCCN(Cc1cccnc1)Cc1ccccn1	-22.7	14.6	69.5*	1.0	104.0	15.4µM*
O=C(N[C@@H]1CC[C@@H](CCn2cc(-c3ccccn3)nn2)O[C@@H]1CO)c1cccnc1	/	-13.3	80.8*	/	/	44.1µM*
CC=Cc1ccc2n(c1=O)C[C@H]1[C@H](CO)[C@@H](C(=O)NC3CCC3)[C@@H]2N1S(=O)(=O)c1cn(C)cn1 (mixture of isomers)	/	9.0	+	/	/	-1.6%[38 µM]
CCCC(=O)Nc1ccc2c(c1)C(=O)N(C)C[C@@H](OC)[C@H](C)CN(C(=O)CN(C)C)[C@H](C)CO2	/	7.8	-3.6	/	/	/
NC1=NN=C(N2N=C(c3ccccc3)CC2(O)C(F)(F)F)n2ncnc2C1 (stereo not given)	-6.1	-11.5	54.4*	-0.5	110.0	-1.0%
CCSc1nnc(NC(=O)c2cccc3ccccc23)s1	8.1	14.7	0.3	-0.3	104.0	/
COc1ccc(NC(=O)Nc2ccc3c(c2)C(=O)N([C@H](C)CO)C[C@@H](C)[C@@H](CN(C)C(=O)CCC(F)(F)F)OCCCC[C@H](C)O3)cc1	/	5.2	+	/	/	-17.0%[42 µM]
CC(=O)Nc1ccc(C(=O)Nc2nc(-c3ccccn3)cs2)cc1	-6.3	-3.9	/	0.2	99.0	/
COc1cc(OC)c(C(=O)OCCCOC(=O)c2cc(OC)c(OC)cc2OC)cc1OC	9.9	17.1	-0.7	-0.3	100.0	/
Cc1ccc(C(=O)NCCCn2ccnc2)cc1C	9.1	/	/	0.4	95.0	/
CCOc1cnc(-c2ccc(Cl)cc2)o1	-8.4	3.3	-7.9	-0.3	115.0	/
COc1ccc(NC(=O)CSc2nncn2C)cc1	9.3	13.4	-9.0	0.3	95.0	/
CC1(c2ccccc2)NC(=O)N(CC(=O)Nc2nc(-c3ccccn3)cs2)C1=O (stereo not given)	-3.3	3.0	60.8*	-0.5	103.0	56.2µM*
CCCc1nnc(NS(=O)(=O)c2ccc(C)cc2)o1	9.3	1.5	63.5*	-0.2	90.0	-0.3%
Cc1cc(N/N=C/c2ccc(O)cc2)c2cccc(C)c2n1	-1.9	15.7	0.9	-0.6	98.0	/
O=C(NCc1ccccc1)c1cc(C2CCCCN2C(=O)CCCc2ccccc2)on1 (stereo not given)	-2.5	/	/	-1.5	93.0	/
Cc1ccc(S(=O)(=O)CCC(=O)Nc2nc(-c3ccccn3)cs2)cc1	-0.6	-7.6	80.3*	1.7	99.0	71.4µM*
Cc1c(CCC(=O)O)c(=O)oc2c(C)c3occ(-c4ccc(Cl)cc4)c3cc12	-152.3	-3.1	56.2*	0.1	89.0	61.9µM*
O=C(N[C@@H]1CC[C@H](CCn2cc(-c3ccccn3)nn2)O[C@H]1CO)c1ccccc1	/	11.0	76.1*	/	/	60.1µM*
COc1cc(/C=N/N(CCO)C2=NS(=O)(=O)c3ccccc32)cc(OC)c1OC	-25.1	7.0	41.2*	0.9	100.0	-40.3%
N#Cc1cc(-c2ccccc2)nc(Oc2ccc(Cl)cc2)n1	-5.7	-14.0	-1.2	-0.9	95.0	/
CCOC(=O)c1c(CSC(=N)N)n(-c2ccc(Br)cc2)c2cc(Br)c(OC(C)=O)cc12	14.1	7.2	-0.4	-2.6	98.0	/
C[C@@H]1CCCCO[C@@H](CN(C)Cc2ccc(C(=O)O)cc2)[C@@H](C)CN([C@@H](C)CO)C(=O)c2cc(NC(=O)c3ccncc3)ccc2O1	/	18.2	-25.4	/	/	/
CCCCCCC1CC(CSC(=N)N)OC1=O (stereo not given)	-9.9	/	-3.8	3.6	105.0	/
O=C(N[C@H]1CC[C@H](CCn2cc(-c3ccccn3)nn2)O[C@@H]1CO)c1ccccc1	/	-2.5	74.3*	/	/	34.2µM*
NC1=NN=C(N2N=C(c3ccc(Br)cc3)CC2(O)C(F)(F)F)n2ncnc2C1 (stereo not given)	11.5	6.2	-0.2	-2.2	100.0	/
N#Cc1ccc(C(=O)Nc2nnc(-c3ccco3)o2)cc1	-8.5	-14.3	39.6*	-0.6	94.0	-38.0%
NC(=O)[C@H]1[C@@H]2C(=O)O[C@@H](c3ccccc3)[C@@H](c3ccccc3)N2[C@@H](c2ccccc2OCCO)[C@]12C(=O)Nc1ccc(C#CC3(O)CCCCCC3)cc12	/	/	4.5	/	/	/

Source: PubChem (several laboratories)
